# In PubChem BioAssay (NCATS):
# Records with an inconclusive call do not appear. A call without a number means that no potency is given here. Active and inactive are the calls of the source. The call rests on the fitted dose curve; in most records, active means well fitted cell-killing curve with a large enough effect; inconclusive means small, poorly fitted or top-dose-only effect; inactive means no such curve, though single readings can be large or run the other way.
# Assay: qHTS of pediatric cancer cell lines to identify multiple opportunities for drug repurposing: Primary screen for Saos-2 cells (AID 1347097); further: nearly all actives have a fitted effect of over 40% in size
# Settings: Saos-2 viability, CellTiter-Glo ATP luminescence, 48 h; series mostly up to 46 µM
# Text: Drug repurposing or repositioning has been offered as a strategy for drug development in oncology programs. This approach has special potential for childhood cancers and other rare or orphan diseases, where the expected return on new drug development has been a disincentive to pharmaceuticals. […] In this project we exploit the poly-pharmacology of drugs to discover new indications via phenotypic screening of a panel of 19 well-characterized cell lines derived from solid tumors seen in children and adolescents. The goal is to identify approved drugs with previously unrecognized anticancer properties that has the potential to reveal new mechanisms and biological processes involved in carcinogenesis or drug resistance. We employed a titration-based paradigm (quantitative high-throughput screening or qHTS), where all compounds were tested at multiple concentrations for their effect on cell viability. Concentration-response curves (CRCs) were derived directly from the primary screen, and both potency and efficacy values were used to identify compounds with robust bioactivity profiles. We screened the NIH Chemical Genomics Center (NCGC) Pharmaceutical Collection (NPC) and Mechanism Interrogation Plate (MIPE) small molecule collections of approved and investigational compounds against these cell lines; and measured metabolically active cells after 48 hours of compound treatment as a proxy for cell viability. […] Assay Submitter: Nathalia J. Martinez, National Center for Advancing Translational Sciences, National Institutes of Health, Rockville, MD, USA; email: natalia.martinez@nih.gov Shen, M et al. Quantitative high-throughput phenotypic screening of pediatric cancer cell lines identifies multiple opportunities for drug repurposing. Oncotarget 2017 Dec 19;9(4):4758-4772. PMID 29435139.
# The cells were obtained from University of North Carolina (UNC), Pediatric Preclinical Testing Program (PPT), and Coriell Institute (CI). qHTS cell viability assay: Cells were assayed in growth media at a density of 500-1,000 cells/well. Five microliters of cells were dispensed into 1,536-well, white, solid-bottom, TC-treated plates (Greiner Bio One) using a multidrop dispenser and incubated at 37 degrees C, 5% CO2, under a humidified atmosphere for 5 hours. Twenty-three nanoliters of compounds and controls (neutral control DMSO or positive control bortezomib at final concentration of 2.3 µM) were subsequently transferred by Kalypsys pintool. For primary screens, the MIPE collection was tested at 11-point dilutions (final concentrations range from 0.78 nM to 46 µM) and the NPC collection at 8-point dilutions (final concentrations range from 0.59 nM to 46 µM). Compounds tested in follow-up screens were assayed at 11-point dilutions. Cells were incubated for 48 hours, followed by addition of 3 µL of CellTiter-Glo (Promega). After a 15 min incubation at room temperature, samples were analyzed for luminescence intensity using a ViewLux High-throughput CCD imager equipped with clear filters.
# Potency means the concentration at half of the fitted maximal effect.
row,Compound,Potency
1,COc1ccc2[nH]c(S(=O)Cc3ncc(C)c(OC)c3C)nc2n1 (stereo not given),inactive
2,Nc1ccc(S(=O)(=O)Nc2ccccc2)cc1,inactive
3,CC1(C)S[C@@H]2[C@H](NC(=O)Cc3ccccc3)C(=O)N2[C@H]1C(=O)O (tested in a mixture with another compound),inactive
4,C#CCN(C)Cc1ccccc1,inactive
5,O=C(O)c1ccccn1,inactive
6,CC[C@H]1CN2CCc3cc(OC)c(OC)cc3[C@@H]2C[C@@H]1C[C@H]1NCCc2cc(OC)c(OC)cc21,0.376 µM (active)
7,Cc1ncc(COP(=O)(O)O)c(C=O)c1O,inactive
8,OCC(O)CN1CCN(c2ccccc2)CC1 (stereo not given),inactive
9,Cc1cc(CC(=O)O)n(C)c1C(=O)c1ccc(Cl)cc1,inactive
10,Cc1ccc(C(C)C)cc2c(C)ccc1-2,inactive
11,C[C@H](NC(CCc1ccccc1)C(=O)O)C(=O)N1CCC[C@H]1C(=O)O (stereo not given in full),inactive
12,O=c1cc[nH]c(=S)[nH]1,inactive
13,O=C(O)c1ccccc1O,inactive
14,C[C@@H]1CN(c2c(F)c(F)c3c(=O)c(C(=O)O)cn(C4CC4)c3c2F)C[C@H](C)N1,inactive
15,Cc1cc2nc3c(=O)[nH]c(=O)nc-3n(C[C@H](O)[C@H](O)[C@H](O)CO)c2cc1C,inactive
16,COc1cc2[nH]c(=O)[nH]c(=O)c2cc1OC,inactive
17,O=C1O[C@H](CO)[C@@H](O)[C@H](O)[C@H]1O,inactive
18,Cn1cc[nH]c1=S,inactive
19,CC1=C(/C=C/C(C)=C/C=C/C(C)=C/C(=O)O)C(C)(C)CCC1,inactive
20,O=C(O)CC(O)C(=O)O (stereo not given),inactive

row,Compound,Potency
1,CCN(CC)C(C)CN1c2ccccc2Sc2ccccc21 (stereo not given),inactive
2,COc1ccc2cc1Oc1cc3c(cc1OC)CC[N+](C)(C)[C@H]3Cc1ccc(cc1)Oc1c(OC)c(OC)cc3c1[C@@H](C2)[N+](C)(C)CC3,inactive
3,CCOC(CN1CCN(CC(C)C(=O)c2ccccc2)CC1)c1ccccc1 (stereo not given),inactive
4,Oc1ccc(C(O)CNCCCCCCNCC(O)c2ccc(O)c(O)c2)cc1O (stereo not given),inactive
5,N[C@@H](CSCCCO)C(=O)O,inactive
6,NCC(=O)CCC(=O)O,inactive
7,[Cl][In]([Cl])[Cl],8.63 µM (active)
8,O=C(O)Cc1sc(-c2ccccc2)nc1-c1ccc(Cl)cc1,inactive
9,CNC(=O)Oc1ccc2c(c1)[C@]1(C)CCN(C)[C@@H]1N2C,inactive
10,CC(C)C(=O)c1c(C(C)C)nn2ccccc12,inactive
11,CC12CCC(CC1)C(C)(C)O2,inactive
12,Cc1cc(C(C#N)c2ccc(Cl)cc2)c(Cl)cc1NC(=O)c1cc(I)cc(I)c1O (stereo not given),26.6 µM (active)
13,Nc1cc(=O)[nH]c(N)n1,inactive
14,NS(=O)(=O)c1cc2c(cc1C(F)(F)F)NC(Cc1ccccc1)NS2(=O)=O (stereo not given),inactive
15,C[C@H]1O[C@@H](n2cc(F)c(=O)[nH]c2=O)[C@H](O)[C@@H]1O,inactive
16,Cc1cccc(C)c1NC(=O)CN(CC(=O)O)CC(=O)O,inactive
17,CS(=O)(=O)c1ccc([C@@H](O)[C@@H](CF)NC(=O)C(Cl)Cl)cc1,inactive
18,CC(C)(C(=O)O)c1ccc(C(O)CCCN2CCC(C(O)(c3ccccc3)c3ccccc3)CC2)cc1 (stereo not given),inactive
19,OC[C@H]1O[C@@H](O[C@@H]2[C@@H](CO)O[C@](O)(CO)[C@H]2O)[C@H](O)[C@@H](O)[C@H]1O,inactive
20,O=C(Oc1ccccc1C(=O)O)c1ccccc1O,inactive
